Assay outcomes from PubChem BioAssay.
HP1b binding inh – blocks HP1-beta chromodomain binding to methylated histone tails | P83916 | AlphaScreen HP1-beta / biotin-H3K9me3 peptide binding | Potency, µM (highest dose often 114 µM), inactives show at the top dose activity change, negative = inhibition, usual class: inhibitors | actives 0.56% (n = 390,000) | AID 540317; also: nearly all actives have a fitted effect of over 70% in size
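AlphaScreen: HP1-beta (50 nM) preformed 30 min with biotin-H3(1-18)K9me3 peptide (50 nM) in PBS pH 7.4, 0.01% Tween-20. Compound added for 30 min at RT, then streptavidin donor/nickel chelate acceptor beads (10 ug/mL) for 30 min.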
G9a block – G9a (human) methyltransferase inhibition | Q96KQ7 | G9a H3K9 monomethylation, AlphaScreen, 2 h | Potency, µM (highest dose often 102 µM), for the others: at the top dose activity, negative = inhibition, hits mostly inhibitors | actives 8.8% (n = 350,000) | AID 504332; also: % is scaled to controls: 0 for no effect and ±100 for the full control effect; nearly all actives have a fitted effect of over 75% in size
Target sequence (Q96KQ7 913-1193 limits assumed): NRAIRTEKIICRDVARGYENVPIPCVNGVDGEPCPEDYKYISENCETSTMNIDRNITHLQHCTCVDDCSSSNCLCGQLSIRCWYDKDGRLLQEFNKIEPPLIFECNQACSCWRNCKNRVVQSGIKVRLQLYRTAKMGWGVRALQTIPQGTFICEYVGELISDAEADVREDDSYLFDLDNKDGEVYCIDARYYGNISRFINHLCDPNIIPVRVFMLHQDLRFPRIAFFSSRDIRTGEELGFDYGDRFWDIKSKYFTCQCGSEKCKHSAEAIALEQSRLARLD
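Readings reflect AlphaScreen signal from monomethyl-H3K9 antibody detection. HMT at 20 nM; substrate b-H3K9 500 nM; cofactor SAM 20 uM; 2 h RT reaction; compounds tested as titrations in qHTS with 15 min preincubation.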
JMJD2A Tudor inh – JMJD2A Tudor domain (human) inhibition; actives 4.4% (n = 390,000); O75164; AID 504339; AlphaScreen JMJD2A-Tudor / H3K4me3 peptide binding; Potency, µM (highest dose often 114 µM), inactives show top-dose activity change, negative = inhibition, hits mostly inhibitors; also: % is scaled to controls: 0 for no effect and ±100 for the full control effect; nearly all actives have a fitted effect of over 50% in size
BAZ2B inh – blocks human BAZ2B. Q9UIF8. actives 4.4% (n = 360,000). Potency, µM (doses to about 114 µM), for inactives: at the highest dose activity change, negative = inhibition, actives largely listed as inhibitors. AlphaScreen BAZ2B-H3K14Ac peptide displacement; also: % is scaled to controls: 0 for no effect and ±100 for the full control effect; nearly all actives have a fitted effect of over 60% in size
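BAZ2B 50 nM plus b-H3(5-23)K14Ac 50 nM, PBS pH 7.4/0.01% Tween-20, 30 min RT; compound added (max 110 uM), 30 min RT; streptavidin donor/Ni-chelate acceptor beads 10 ug/mL final, 20 min dark; AlphaScreen read.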
PLK1 PBD block – inhibitors of human PLK1 polo-box domain binding | P53350 | Plk1 PBD binding of FITC phosphopeptide, fluorescence polarization | Potency, µM, for inactives: max response, negative = inhibition, hits mostly inhibitors | actives 2.8% (n = 360,000) | AID 720504; also: series mostly up to about 57 µM; % is scaled to controls: 0 for no effect and ±100 for the full control effect; nearly all actives have a fitted effect of over 65% in size
VDR inhibitor – inhibitors of human vitamin D receptor; P11473; actives 0.93% (n = 400,000); VDR-SRC2-3 peptide fluorescence polarization, 2 h; Potency, µM, for the others: max response, negative = inhibition, most hits filed as inhibitors; also: % is scaled to controls: 0 for no effect and ±100 for the full control effect
Target sequence (P11473 whole entry, looked up): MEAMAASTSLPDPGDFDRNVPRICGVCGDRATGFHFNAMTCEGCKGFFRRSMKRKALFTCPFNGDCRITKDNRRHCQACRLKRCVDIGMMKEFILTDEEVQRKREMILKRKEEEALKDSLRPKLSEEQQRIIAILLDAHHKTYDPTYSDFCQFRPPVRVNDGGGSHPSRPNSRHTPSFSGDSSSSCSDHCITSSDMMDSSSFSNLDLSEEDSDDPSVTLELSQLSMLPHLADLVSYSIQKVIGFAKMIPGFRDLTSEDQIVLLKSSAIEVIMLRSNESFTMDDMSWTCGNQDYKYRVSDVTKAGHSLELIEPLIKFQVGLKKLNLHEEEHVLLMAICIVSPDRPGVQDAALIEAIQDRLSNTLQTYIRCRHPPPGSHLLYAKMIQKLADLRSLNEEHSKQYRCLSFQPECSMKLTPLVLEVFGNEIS
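The screen uses fluorescence polarization to detect compounds that interfere with recruitment of the SRC2-3 coactivator peptide to VDR; plates are read after 2 h at room temperature.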
* marks the source's active call; other numbers are inactive results; u = inconclusive; x = no result given; [ ] = another dose, or the depositor's remark. Sampled rows, rich in hits. Any-hit rate of the full collection: about 11%. Calls follow the shape of the dose curve; as a rule, active = well fitted curve in the direction sought with a large enough effect; inconclusive = small, poorly fitted or top-dose-only effect, or another doubt; inactive = no such curve, though single readings can be large; an effect the other way counts as inactive or inconclusive. Potency is read from the fitted curve at half-maximal effect.

SMILES	HP1b binding inh	G9a block	JMJD2A Tudor inh	BAZ2B inh	PLK1 PBD block	VDR inhibitor
Cc1cccc(C(=O)Nc2ccccc2OCc2cc(=O)n3c(C)csc3n2)c1	26%	0%[59 µM]	-8%	-2%	x	-21%
COc1ccc(-n2c(SCCC(C)C)nc3sc4c(c3c2=O)CC(C(C)C)OC4)cc1 (stereo unspecified)	24%	-23%[59 µM]	-3%	1%	x	10%
COc1ccc(Cl)cc1NC(=O)CSc1nc(-c2ccccc2)cc(=O)[nH]1	21%	-4%	-18%	-1%	u	-6%
CCn1c2c(c3cc(C(=O)O)ccc31)CCCC2=O	-11%	-9%[12.7 µM]	-20%[11.4 µM]	-18%	30µM*	-10%
CC1CCCN(CCCNC(=O)CN2C(=O)CSc3ccc(S(=O)(=O)N4CCOCC4)cc32)C1 (stereo unspecified)	74%	9%	-5%	-6%[57.1 µM]	-19%	-10%
COc1ccc(S(=O)(=O)N(Cc2nc(-c3ccc(C)cc3)no2)C2CCCCC2)cc1	56%	19%[59 µM]	10%	-2%	x	4%
CCOc1ccc2nc(Cl)c(C3CC(c4ccccc4)=NN3C(=O)CCC(=O)O)cc2c1 (stereo unspecified)	21%	11%[59 µM]	-30%	-6%	x	-2%
CC(C)Cn1c(-c2ccccc2F)n[nH]c1=S	-14%	1.4µM*	4µM*	16%	-19%	-4%
O=C(O)Cc1cc(I)c(Oc2cc(I)c(O)c(I)c2)c(I)c1	x	x	x	x	x	14%
COc1ccc(-c2cn(CCO)c(CCN)n2)cc1	17%	u	u	-30%	1%	-15%
O=C1CCc2cc(S(=O)(=O)N3CCC(C(=O)NCCC4=CCCCC4)CC3)ccc2N1	9%	0%	u	u	21µM*	-38%
CC1(C)Cc2c(cnn2-c2ccc(F)cc2)C(NC(=O)CCCN2CCCCC2=O)C1 (stereo unspecified)	5%	25%	-12%	-2%	2%	5%
CCCc1ccc(-c2c(C)sc(N)c2C#N)cc1	u	40µM*	-29%	u	-18%	-2%
O=C(O)c1ccc(N/N=C/c2cc3cc4c(cc3nc2Cl)OCCO4)cc1	10%	u	-29%	79µM*	-16%	11%
Brc1ccc2[nH]c3c(c2c1)CCC3	-22%	u	u	50µM*	-22%	2%
COCCn1c(C)cc(O)c(C(c2ccccc2)N2CCN(CCO)CC2)c1=O (stereo unspecified)	23%[57 µM]	u	2%	-3%	x	12%
O=S(=O)(c1ccc(Br)cc1)c1nc(-c2cccs2)oc1SCc1ccccc1F	31%	5%[59 µM]	-6%	-6%	x	-1%
CN(C)S(=O)(=O)c1cccc(NC(=O)COc2ccccc2C(=O)NCc2ccccc2)c1	32%	u	4%	7%	2%	-12%
CCn1c(-c2cc3ccccc3cc2O)n[nH]c1=S	11%	u	u	-34%	-18%	22%
CC(C)c1ccc(Nc2c([N+](=O)[O-])c(=O)n(C)c3ccccc23)cc1	-9%	u	u	u	5%	-8%
CCOC(=O)Nc1sc(C)c(C)c1C(=O)OCC	70%	42%	22%	26%	-11%	-17%
CCOC(=O)c1ccccc1NC(=O)c1nn(-c2ccc(C)cc2)c(=O)n(C)c1=O	41%[57 µM]	5%[59 µM]	-13%	15%	x	9%
COc1ccc(C(=O)COC(=O)c2cccnc2Cl)c(OC)c1	6%	-29%	-29%	50µM*	-4%	7%
COc1ccc(CN2CCNC(=O)C2CC(=O)NCC2CCOCC2)c(F)c1 (stereo unspecified)	13%	79µM*	-6%	-3%	-10%	-10%
CN1CCN(C2CCCCC2NS(=O)(=O)c2ccc(Cl)cc2)CC1 (stereo unspecified)	53%	17%	-25%	-8%[57.1 µM]	-27%	-12%
SMILES	HP1b binding inh	G9a block	JMJD2A Tudor inh	BAZ2B inh	PLK1 PBD block	VDR inhibitor
CC1(C)CC(=O)c2cc(-c3nc(-c4ccc(Cl)cc4)cs3)c(=O)[nH]c2C1	29%	14µM*	3%	1%	x	-15%
COc1ccc(OCc2nn3c(Cn4cnc5ccccc54)nnc3s2)cc1	u	5.6µM*	-33%	4%	15µM*	-25%
Cc1cc(C)n2nc3nc(N4CCCCC4)nc(-c4ccco4)c3c2n1	-14%	4µM*	u	79µM*	u	-17%
Cc1cc(S(=O)(=O)N2CCOCC2)ccc1F	u	-2%[59 µM]	79µM*	-5%	30µM*	-21%
COc1cc2[nH]c(=S)nc(NCc3ccc(C)cc3)c2cc1OC	60%	-15%	-7%	3%	-15%	-6%
Cc1ccccc1NC(=O)C(C)OC(=O)CCC(=O)c1ccccc1 (stereo unspecified)	x	x	x	x	-10%	x
COc1cc(C2CC(=O)N(Cc3cccc(F)c3)c3ccccc3S2)cc(OC)c1OC (stereo unspecified)	26%	-1%[59 µM]	-19%	-6%	x	-17%
O=C(NC1CCCC1)c1ncn[nH]1	45%	20%[59 µM]	32µM*	45µM*	-5%	-15%
CN1CCN(C(=O)c2cccc(-c3cnc4cnc(-c5ccccc5Oc5ccccc5)cn34)c2)CC1	x	x	x	x	-8%	x
CNc1ccc(-c2nc3ccccc3s2)cc1	x	x	x	x	x	11µM*
CCN(C[C@H]1N[C@@](Cc2ccccc2)(C(=O)OC)[C@H]2C(=O)N(C)C(=O)[C@@H]12)S(=O)(=O)c1ccc(-c2ccccc2)cc1	41%	x	-17%	x	-7%	-30%
CN1CCN(S(=O)(=O)c2cccc(C(=O)N(C)CC(=O)Nc3ccc(F)c(F)c3F)c2)CC1	15%	1.8µM*	-21%	u	-1%	18%
CC1CC(N(C(=O)c2ccco2)c2ccccc2)c2ccccc2N1C(=O)c1ccco1 (stereo unspecified)	-9%	-37%[59 µM]	-32%	-3%	-11%	9%
C#CCOCCOCCOCCNc1nc(N2CCN(C(=O)[C@H]([C@@H](C)CC)n3cc([C@@H](N)CC(C)C)nn3)CC2)nc(N2CCN(C(=O)[C@H](CCCCN)n3cc([C@@H](N)C(C)CC)nn3)CC2)n1 (stereo partly specified)	7%	-11%[12.7 µM]	79µM*	79µM*	-9%	-13%
